High-throughput results as filed in PubChem.
Rows were chosen to be rich in hits. Some 10% of all compounds tested hit in one or more screens of this group.
KB-3-1 cytotox: kills parental KB-3-1 adenocarcinoma cells | Potency, µM (titrated, usually from 46.1 µM), most hits filed as cytotoxic | KB-3-1 viability, CellTiter-Glo ATP luminescence, 72 h | actives 1.4% (n = 400,000); note: % is set by controls: 0 for no effect and ±100 for the full control effect; nearly all actives have a fitted effect of over 60% in size
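Parental KB-3-1 adenocarcinoma cells in phenol-red-free DMEM with 10% FBS were pin-treated with compounds at several concentrations, incubated 72 h at 37 °C, and viability read by CellTiter-Glo luminescence; concentration-effect curves were fitted after normalization.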
KB-V1 MDR tox: KB-V1 MDR subline cytotoxicity; KB-V1 MDR cells viability, CellTiter-Glo, 72 h; Potency, µM (top dose mostly 46.1 µM), most hits filed as cytotoxic; actives 3.4% (n = 400,000); note: % is set by controls: 0 for no effect and ±100 for the full control effect; nearly all actives have a fitted effect of over 60% in size
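Following 72 h at 37 degrees C with compound, KB-V1 cell viability was read by CellTiter-Glo luminescence, medium being phenol-red-free DMEM plus 10% FBS; concentration-response parameters came from normalized, curve-fitted qHTS data.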
SW480 rerep: induces DNA re-replication in SW480 colon adenocarcinoma cells; Potency, µM (highest dose often 46.1 µM), for the others: top-dose re-replication activation, most hits filed as activators; SW480 DNA re-replication, Hoechst DNA content imaging, 48 h; actives 1.8% (n = 340,000); note: % of control where 0% means no effect; nearly all actives have a fitted effect of over 55% in size
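Image-based read-out: total Hoechst fluorescence of nuclei (405 nm excitation, 500-530 nm emission), with hits raising the fraction of high-intensity nuclei. SW480 colon cells incubated 48 hr with compounds at 37 C.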
VP16 counter: counter-screen for ROR gamma inhibitors: Gal4-VP16 reporter; Drosophila S2 Gal4-VP16 UAS-luciferase, luminescence, 20 h; actives 3.5% (n = 310,000); Potency, µM (highest dose often 53.6 µM), inactives show at the top dose activity, negative = inhibition, usual class: inhibitors;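 note: Gal4-VP16 expression switched on by copper sulfate through the metallothionein promoter; % is set by controls: 0 for no effect and ±100 for the full control effect; nearly all actives have a fitted effect of over 50% in size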
MCF10A rereplic: inducers of DNA re-replication in MCF 10A breast cells. MCF 10A DNA re-replication, Hoechst nuclear intensity, 48 h. Potency, µM (series often up to 46.1 µM), without a hit: at the top dose activity, positive = re-replication, actives largely listed as activators. actives 2.9% (n = 350,000). AID 624296; note: % of control where 0% means no effect; nearly all actives have a fitted effect of over 50% in size
RORg inh: inhibitors of mouse ROR gamma transcriptional activity; actives 5.4% (n = 310,000); Drosophila S2 Gal4-RORgamma UAS-luciferase reporter, 20 h; P51450; Potency, µM (series often up to 53.6 µM), for inactives: top-dose activity change, negative = inhibition, hits mostly inhibitors; note: % is set by controls: 0 for no effect and ±100 for the full control effect; nearly all actives have a fitted effect of over 60% in size
Target sequence (P51450 whole entry, looked up, the tested form may be a part): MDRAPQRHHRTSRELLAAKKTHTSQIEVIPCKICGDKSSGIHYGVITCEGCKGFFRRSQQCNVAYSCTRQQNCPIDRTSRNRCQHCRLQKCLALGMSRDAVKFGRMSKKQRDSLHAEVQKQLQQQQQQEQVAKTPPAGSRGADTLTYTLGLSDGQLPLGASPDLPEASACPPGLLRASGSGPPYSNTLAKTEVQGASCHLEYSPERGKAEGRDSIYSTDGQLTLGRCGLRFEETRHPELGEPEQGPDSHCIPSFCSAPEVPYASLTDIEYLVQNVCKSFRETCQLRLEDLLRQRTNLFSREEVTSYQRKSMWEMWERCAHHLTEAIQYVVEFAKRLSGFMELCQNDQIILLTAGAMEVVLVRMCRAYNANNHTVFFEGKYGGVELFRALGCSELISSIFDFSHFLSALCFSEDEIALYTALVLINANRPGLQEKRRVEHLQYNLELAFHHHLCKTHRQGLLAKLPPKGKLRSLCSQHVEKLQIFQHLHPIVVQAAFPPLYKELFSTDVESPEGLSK
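Luciferase reporter read in Schneider cells carrying Gal4-RORγ (mouse) and UAS-Photinus luciferase; cells given compound 1 h before 700 uM copper sulfate induction, then incubated 20 h at ambient temperature.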
The depositor's hits bear a star; i = inactive; ? = inconclusive; . = no result given; ! = repeats disagree; [ ] = remark or other dose. Calls come from the whole dose curve; as a rule, active = well fitted curve in the direction sought with a large enough effect; inconclusive = small, poorly fitted or top-dose-only effect, or another doubt; inactive = no such curve, though single readings can be large; an effect the other way counts as inactive or inconclusive. Potency is the fitted concentration of half-maximal effect.

SMILES | KB-3-1 cytotox | KB-V1 MDR tox | SW480 rerep | VP16 counter | MCF10A rereplic | RORg inh
CCOc1ccc(C(C)NC(=S)NC2CCCCC2)cc1OCC (stereo not given) | i | ? | -3% | 14µM* | -1% | 7.1µM*
O=C(CNc1ccc(Br)cc1)NNC1=NCCC1 | i | i | -5% | 7.1µM* | ? | 5.6µM*
COc1cccc(-c2cc(C(=O)Nc3cc(OC)c(OC)c(OC)c3)on2)c1 | 9.2µM* | ? | . | . | . | .
CCCc1cc(=O)n2[nH]c(NC(=O)c3ccccc3Cl)nc2n1 | i | i | . | . | . | .
C/C(CC(=O)NC1CCCCC1)=N\NC(=O)c1ccccc1C | i | i | 7% | -4% | 20% | -1%
Cc1cccc(NC(=S)N(Cc2cccs2)Cc2cc3cc(C)cc(C)c3[nH]c2=O)c1 | ? | 21µM* | -2% | -14% | 10% | 15%
CCc1cc2c(c(CC)n1)CCC(=O)N2Cc1ccc(-c2ccccc2-c2nn[nH]n2)cc1 | . | . | . | -3% | . | 22%
Cc1cc(C)n(/N=C/c2ccccc2)c(=O)c1C#N | i | i | -3% | 12% | -1% | 0%
COc1cc2[nH]c(=S)nc(NCCc3ccc(C)cc3)c2cc1OC | i | i | ? | 6.3µM* | 23µM* | 0.89µM*
CCC(C)(C)n1nnnc1CN1CCC(NC(=O)c2ccc(Br)cc2)CC1 | i | i | 2% | -11% | 6% | ?
CC(C)Cc1nc2ccccc2n1CCc1ccccc1 | i | ? | -5% | ? | 14% | 8.9µM*
CN(C)c1ccc(C(=S)N2CCNCC2)cc1 | i | i | -4% | -6% | 12% | -16%
COc1ccc(-c2noc(CSc3nnc(-c4ccncc4)n3-c3ccc(C)cc3)n2)cc1OC | i | i | . | . | . | .
CC(=O)[C@]1(O)Cc2c(O)c3c(c(O)c2[C@@H](O[C@H]2C[C@H](N)[C@H](O)[C@H](C)O2)C1)C(=O)c1c(O)cccc1C3=O | . | . | -11% | 7.1µM* | -7% | 3.5µM*
CC1CCN(S(=O)(=O)c2ccc(NC(=O)CN3CCCCCC3)cc2)CC1 | i | i | ? | -3% | ? | -1%
Cn1nccc1C(=O)Nc1sc2c(c1C#N)CCCC2 | i | i | 2% | ? | -13% | ?
C=CCS(=O)(=O)c1nc2ccccc2s1 | ? | 23µM* | ? | -12% | 7.3µM* | 19%
O=[N+]([O-])c1cc(Oc2cccnc2)cc([N+](=O)[O-])c1 | i | i | -3% | ? | 0% | -27%
O=C(CSCC(=O)NN=Cc1ccccc1O)NN=Cc1ccccc1O | . | . | ? | . | 15µM* | .
CC1(C)CO[C@@H](CC(=O)O)CN1 | . | . | 0% | -1% | 1% | -9%
Cc1[nH]nc(N=CC2=C(O)CC(C)(C)CC2=O)c1-c1ccccc1 | ? | 23µM*! | -4% | 4% | 18% | -35%
COC(=O)C(NNc1ccccc1)(NC(=O)c1ccccc1F)C(F)(F)F (stereo not given) | i | i | 1% | -4% | 12% | -19%
Cc1ccc(C(=O)CCS(=O)(=O)c2ccc(Br)cc2)cc1 | i | i | ? | ? | ? | -143%
CCOC(=O)c1ccc(OCC2c3cc(OC)c(OC)cc3CCN2C(=O)c2ccc(S(=O)(=O)N3CCCC3)cc2)cc1 (stereo not given) | i | ? | . | . | . | .
Clc1cnc(N/N=C/c2ccco2)c(Cl)c1 | i | ? | . | 13µM* | -2% | 5.6µM*
SMILES | KB-3-1 cytotox | KB-V1 MDR tox | SW480 rerep | VP16 counter | MCF10A rereplic | RORg inh
CC(C)C(=O)NC(c1ccc(N(C)C)cc1)c1ccc2cccnc2c1O (stereo not given) | ? | i | . | . | . | .
Cc1cccc(NC(=O)C(=O)NCC(c2ccc3c(c2)OCO3)N2CCOCC2)c1C (stereo not given) | i | i | . | . | . | .
Cn1c(SCc2ccc(F)cc2)nc2ccc(C(=O)NCc3ccc(F)cc3)cc21 | i | i | . | . | . | .
COc1cc(F)ccc1-c1cc(C(=O)Nc2cc(OC)c(OC)c(OC)c2)[nH]n1 | i | i | . | . | . | .
Cc1ccc(CCNC(=O)CCCn2c(=O)c3ccccc3n(CC(=O)Nc3cc(Cl)ccc3C)c2=O)cc1 | i | i | . | . | . | .
CC(C)(C)c1ccc(/C=N/NC(=O)C2CCCC2)cc1 | i | i | 0% | 24% | 2% | 44%
CCOC(=O)n1c(=O)oc2cc(S(=O)(=O)N3CCCCC3)ccc21 | i | 23µM* | -6% | 1% | ? | ?
COc1ccc(C(C(=O)NC2CCCCC2)N(C(=O)CCl)c2cccc(Cl)c2)cc1 (stereo not given) | 18µM* | 16µM* | ? | ? | 21µM* | -30%[10 µM]
O=C(CN1C(=O)c2cccnc2Oc2ccc(Cl)cc21)NCCCN1CCCCC1 | i | i | . | . | . | .
CCCCCCC#Cc1cc(OC)c(OC)cc1C(N1CC(C)c2ccccc21)N1CC(C)c2ccccc21 (stereo not given) | . | . | . | -11%[10 µM] | . | 9%[10 µM]
C[C@@H](c1ccccc1)N1C(=O)[C@H]2[C@H]3[C@H](O)[C@H](O)C/C(=N/NC(=O)OCc4ccccc4)[C@H]3CC[C@@H]2C1=O | . | . | . | 1%[10 µM] | . | 17%[10 µM]
COCCCNc1nc2c(-c3cccc(C)c3)nnn2c2ccccc12 | i | i | 8% | -21% | 13µM* | -11%
C=CCC1Cc2c(Br)cccc2C(CC=C)N1 (stereo not given) | i | i | -24% | -14% | 0.92µM* | -24%
CCOc1ccc(C(=O)N/N=C(/C)C2C(=O)c3ccccc3C2=O)cc1 | i | ? | 1% | 2.8µM* | -2% | 1.1µM*
O=C1NC2=C(CCc3ccccc32)C(c2ccc(Br)cc2)N1 (stereo not given) | i | 21µM* | 13% | 22% | ? | -20%
Cc1ccc2nc(-c3cccc(SC4CCCCC4)c3)c(NC3CCCCC3)n2c1 | i | i | 22% | . | 11% | .
S=C(NCC1CCCCC1)Nc1ccc(Oc2ccccc2)cc1 | ? | ? | 0% | 5µM* | 18µM* | 2.8µM*
CCCN1CCN(CCCNC(=O)c2c(C)nn(-c3ccc(F)cc3)c2-n2cccc2)CC1 | i | ? | . | . | . | .
Cc1ccc(/C=N/Nc2ncc(Cl)cc2Cl)s1 | ? | ? | 5.8µM* | 7.1µM* | -2% | 4.5µM*
COc1ccc(NC(=O)Cn2c(=O)n(CCCC(=O)NCCc3ccc(C)cc3)c(=O)c3ccccc32)cc1Cl | i | i | . | . | . | .
Cc1ccccc1-n1nc(C(=O)c2cccs2)cc(-c2nc3ccccc3[nH]2)c1=N | i | 2.3µM* | ? | 0.89µM* | 26% | 0.71µM*
O=S(=O)(Nc1ccc(-c2csc(-c3ccccc3)n2)cc1)c1ccc(F)cc1 | ? | ? | 12% | ? | 16µM* | ?
